Screening data as filed in PubChem BioAssay.
Rows were chosen to be rich in hits. Some 8% of all compounds tested hit in one or more screens of this group.
FMDV antiviral: High Throughput Screening for Foot and Mouth Disease Virus Antivirals; FMDV antiviral cell-based qHTS; Potency, µM (top dose mostly 57.9 µM), inactives show top-dose activity change, negative = inhibition, actives largely listed as inhibitors; hit rate 1.2% among 410,000; AID 1159524, 2015; calls by dose curve; tested in HEK293T cells; also: read-out not given here; potency is read from the fitted curve at half-maximal effect; % is scaled to controls: 0 for no effect and ±100 for the full control effect; nearly all actives have a fitted effect of over 45% in size
Lassa entry inh: qHTS for Inhibitors of binding or entry into cells for Lassa Virus; Lassa virus pseudotype entry inhibition, cell reporter; Potency, µM (titrated, usually from 37.9 µM), for inactives: at the top dose activity change, negative = inhibition, most hits filed as inhibitors; hit rate 1.2% among 300,000; AID 540256, 2011; calls by dose curve; tested in HEK293 cells; also: potency is read from the fitted curve at half-maximal effect; % is scaled to controls: 0 for no effect and ±100 for the full control effect; nearly all actives have a fitted effect of over 50% in size
HCV inhibitor: qHTS Assay for Inhibitors of Hepatitis C Virus (HCV); hit rate 3.4% among 340,000; Potency, µM (titrated, usually from 41.8 µM), for the others: top-dose activity change, negative = inhibition, hits mostly inhibitors; AID 651820, 2012; Huh7.5.1 HCVcc-Cre infection, luciferase reporter, 44 h; active = well fitted inhibition curve with a large enough effect; inconclusive = small, poorly fitted or top-dose-only effect, or another doubt; inactive = no such curve, though single readings can be large or run the other way; also: potency is read from the fitted curve at half-maximal effect; % is scaled to controls: 0 for no effect and ±100 for the full control effect
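Whole-lifecycle infectious HCVcc-Cre system; cells 1,000/well, compound then virus (~0.5 moi) added 4 h after plating, 44 h culture. Luciferase read 15 sec following 15 min substrate incubation, room temp.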
SARS PLP yeast: qHTS of Yeast-based Assay for SARS-CoV PLP; S. cerevisiae expressing SARS-CoV PLpro, growth rescue; Potency, µM (titrated, usually from 32.9 µM), for the others: at the top dose activity, positive = growth rescue, usual class: activators; hit rate 0.19% among 330,000; AID 485353, 2010; calls by dose curve; also: potency is read from the fitted curve at half-maximal effect; 0% is about no effect; nearly all actives have a fitted effect of over 55% in size
HCMV antiviral: qHTS Assay for inhibitors of the human cytomegalovirus (HCMV). HFF cells, HCMV-luciferase reporter, 72 h; stronger effect = lower value. activity change, negative = inhibition, % at 57.5 µM. hit rate 4.5% among 410,000; in the data active = activity change below about -60%; inconclusive = no clear call, values can overlap the other calls; inactive = above about -39%; also: % is scaled to controls: 0 for no effect and ±100 for the full control effect
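Compounds were evaluated in HFFs infected with an HCMV luciferase reporter virus (MOI 1 PFU/cell). Luciferase in lysates collected 72 h post infection served as the replication measure.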
Marburg entry inh: qHTS for inhibitors of binding or entry into cells for Marburg Virus | Marburg virus pseudotyped entry inhibition, cell reporter | Potency, µM (doses to about 37.8 µM), without a hit: at the highest dose activity change, negative = inhibition, most hits filed as inhibitors | hit rate 1.8% among 300,000; calls by dose curve; tested in HEK293 cells; also: potency is read from the fitted curve at half-maximal effect; % is scaled to controls: 0 for no effect and ±100 for the full control effect
Starred values were filed as active, the others as inactive; ? = inconclusive; / = not tested or not shown; + = active, no number; ! = not active in a repeat; [ ] = dose if it differs, or a comment.

SMILES | FMDV antiviral | Lassa entry inh | HCV inhibitor | SARS PLP yeast | HCMV antiviral | Marburg entry inh
CN[C@H]1CCc2cc(OC)c(OC)c(OC)c2-c2ccc(N(C)CC(OC)OC)c(=O)cc21 | -10% | / | 1% | 1% | -74* | /
Oc1ccc(C[C@@H](CN2CCC[C@@H]2CN2C(=S)NC[C@@H]2Cc2ccccc2)N2C[C@H](Cc3ccccc3)N(CCc3ccccc3)C2=S)cc1 | -1% | / | / | / | -23 | /
COc1ccc(NC(=O)N2CCN(c3cccc(C(F)(F)F)c3)CC2)cc1 | ? | -6% | ? | 4% | -16 | ?
COc1ccc(NC(=O)c2cc(-c3ccc(C)o3)nc3ccccc23)c(OC)c1 | 15% | / | 10µM* | / | -19 | /
Cc1cc(F)ccc1S(=O)(=O)Nc1ccc2c(c1)CCCN2C(=O)c1cccs1 | -21% | ? | / | / | ? | /
Cc1ncc2c(c1CNC(=O)c1ccccc1F)CCN(C(=O)c1ccc3c(c1)OCCO3)C2 | -8% | / | / | / | / | /
Cc1ccc(NC(=O)c2cc(-n3cnnc3)ccc2Cl)cc1 | 15% | 10% | ? | -13% | 5 | 14%
CC1C(=O)N2CCCc3cc(S(=O)(=O)Nc4ccc(Br)cc4F)cc1c32 (stereo not drawn) | 52% | 7%[46.1 µM] | / | / | 6 | /
O=C(CSc1oc(-c2ccc(F)cc2)nc1S(=O)(=O)c1ccc(Cl)cc1)c1ccccc1 | 11% | ? | / | / | -11 | ?
C/C=C/c1ccc(OCC(O)CN2CCCCC2CC)c(OC)c1 (stereo not drawn) | -9% | -5% | 2.5µM* | -2% | -38 | -23%[46.1 µM]
COc1ccc(NC(=O)c2cncc(Br)c2)cc1S(=O)(=O)N1CCCCC1 | 20µM* | ? | ? | -4% | ? | ?
CCCCCCc1cc2cc(S(=O)(=O)c3ccc(F)c(Cl)c3)c(=O)oc2cc1O | 0% | ? | ? | -11% | -102* | ?
CCCc1cc(NCc2ccccn2)n2nc(C)c(-c3ccccc3)c2n1 | -13% | ? | ? | -4% | -95* | ?
CC[C@@]1([C@@H]2O[C@@H]([C@H]3O[C@@](O)(CO)[C@H](C)C[C@@H]3C)C[C@@H]2C)CC[C@H]([C@]2(C)CC[C@]3(C[C@H](O)[C@@H](C)[C@@H]([C@@H](C)[C@@H](OC)[C@H](C)C(=O)O)O3)O2)O1 (stereo in doubt) | -18% | / | / | / | / | /
COc1ccccc1C1CC(c2c(-c3ccccc3)c3cc(Cl)ccc3[nH]c2=O)=NN1S(C)(=O)=O (stereo not drawn) | ? | ? | ? | 4% | 9 | ?
CC(C)Oc1ccc(CNC(=O)C2CCN(C(=O)N3CCOc4ccc(Cl)cc43)CC2)cc1 | -27% | -6%[46.1 µM] | / | / | -25 | /
COc1ccccc1CN1CC(C(=O)N2CCC(OC)CC2)CCC1=O (stereo not drawn) | -1% | -3% | 23% | 3% | -64* | 10%
COc1ccc(CN2C(=O)C(n3c(C)ccc3C)c3cc(OC)ccc32)cc1 (stereo not drawn) | / | / | / | / | -15 | /
CN1CCc2c(OCc3ccc(F)cc3)cccc2C1=O | -9% | -19% | ? | -3% | 51 | -21%[46.1 µM]
CN=c1scc(-c2cccs2)n1/N=C/c1ccccc1O | 4µM* | 1.3µM* | 13µM* | -45% | -98* | 0.28µM*
O=C(O)C1CCCN(S(=O)(=O)Cc2ccccc2)C1 (stereo not drawn) | -13% | / | 14% | 1% | -5 | /
CCOC(=O)c1cnc(-n2nc(C)cc2C)nc1NNc1ncc(-c2ccccc2)cn1 | -20% | ? | ? | -1% | / | 11µM*
COc1ccccc1NC(=O)Nc1nc(CC(=O)Nc2ccc(OC)c(OC)c2)cs1 | -8% | 11% | ? | 2% | -22 | 21%
Cc1c(Cl)cccc1NC(=O)CSc1nc(=O)n(Cc2ccco2)c2c1CCC2 | 0% | -17%[46.1 µM] | / | / | ? | /
Cc1ccc(N2CC(NC(=O)Cc3cccs3)CC2=O)cc1C (stereo not drawn) | 2% | -4%[46.1 µM] | / | / | 46 | /
SMILES | FMDV antiviral | Lassa entry inh | HCV inhibitor | SARS PLP yeast | HCMV antiviral | Marburg entry inh
CC(=O)c1cccc(NS(=O)(=O)c2ccc(C(=O)Nc3ccccc3)cc2)c1 | -13% | ? | 4.5µM* | 4% | -76* | ?
CN(Cc1ccc(Cl)c(Cl)c1)C(=O)c1cccc(S(=O)(=O)N2CCN(Cc3ccccc3)CC2)c1 | -21% | / | 10µM* | -2% | 0 | /
CC(=O)Nc1ccc(S(=O)(=O)NCCOc2ccc(Cl)cc2C)cc1 | -13% | 0% | -9% | -1% | -74* | ?
Cc1ccc2[nH]c(C(=O)N/N=C/c3ccccc3O)c(C)c2c1 | 82% | / | 3.5µM* | 1% | -100* | /
CCN(CC)CCNC(=O)c1cc2c(-c3ccc(Cl)cc3)nn(C)c2s1 | -37% | / | ? | 0% | -33 | /
O=C(Nc1ccccc1N1CCN(C(=O)c2ccc(Cl)cc2)CC1)c1ccc([N+](=O)[O-])o1 | -20% | ? | ? | -20% | / | ?
Cc1ccc(Nc2nc(-c3sc(N)nc3C)cs2)cc1 | 23% | / | -9% | -6% | 58 | /
O=C(Nc1ccc(C(F)(F)F)cc1)c1cc(S(=O)(=O)NC2CCCCC2)ccc1F | -4% | -10%[46.1 µM] | / | / | -38 | /
FC(F)(F)c1nnc(-c2ccccc2)nc1Sc1ccc(Cl)cc1 | -20% | ? | ? | 7% | 84 | 15µM*
CCCCCCNC(=O)c1cn(CC)c2cc(N3CCN(C)CC3)c(F)cc2c1=O | -21% | / | 10µM* | 0% | 2 | /
O=C(c1ccc(Cl)c(S(=O)(=O)N2CCCCC2)c1)N1CCN(Cc2ccccc2)CC1 | 0% | ? | ? | -1% | -61* | -5%
O=C(Nc1ccc(Br)cc1)c1ccc(Cl)c(S(=O)(=O)N2CCCCCC2)c1 | 28µM* | ? | / | / | -32 | /
CCOc1ccc(CCNC(=O)Cn2nc(-c3ccc(C)cc3)ccc2=O)cc1OCC | -23% | 15%[46.1 µM] | / | / | ? | /
O=C1c2ccccc2C(=O)c2c1cccc2N1CCCC1 | -25% | 13% | ? | -47% | 5 | ?
O=C(c1nn2c(C(F)(F)F)cc(-c3ccco3)nc2c1Br)N1CCCc2ccccc21 | 0% | ? | 13µM*! | -11% | -17 | ?
CSc1ccc(CCNC(=O)c2ccc(-c3nc(COc4ccc(C)cc4)c(C)o3)cc2)cc1 | -23% | ? | / | / | 16 | /
O=S(=O)(N/N=C/c1ccccc1OCc1ccc(Cl)cc1)c1ccccc1 | 62% | -12% | ? | -15% | -83* | ?
COC(=O)/C=C/[C@@H](CC1CCCC1)NC(=O)C(F)(F)F | / | / | / | / | -12 | /
CN(C)S(=O)(=O)c1cccc(C(=O)Nc2cc(Cl)cc(Cl)c2)c1 | -6% | ? | 11µM* | -4% | -8 | -4%
CCOC(=O)/C(=C\c1ccc([N+](=O)[O-])o1)NC(=O)c1ccccc1 | / | -12% | ? | 0% | / | 2%
Clc1cccc(Nc2nccc3[nH]c(-c4ccncc4)nc23)c1 | / | / | / | / | -5 | /
